According to PubChem BioAssay AID1159580 (chemical genetic matrix, 2015):
The whole screen tested about 5,500 compounds, of which about 2,000 (36%) were called active. Roughly 18% stayed inconclusive and do not appear here. This is one part of the list. Unmarked numbers belong to inactive results. Cut-off read from the data, not from the text of the source: active = normalized growth mostly below about 0.91 (no sharp cut-off); inconclusive = no clear call, values can overlap the other calls; inactive = mostly above about 0.92.

Assay: chemical genetic growth profiling, strain panel (AID 1159580);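 note: tested at 20 µM; growth read once vehicle control cultures reached saturation at 30 °C; 1 = growth at the plate median or of vehicle wells; lower values mean less growth of the strain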
Details: S. cerevisiae deletion strains, growth OD

CC(=O)O[C@@H]1CC2C(C)(C)C(=O)C3OC3[C@]2(C)C2CC[C@@]3(C)[C@H](c4ccoc4)OC(=O)C4OC43[C@@]21C (some centres not stated)
normalized growth (locus YAL021C, strain ccr4, stronger effect = lower value): 0.988
normalized growth (locus YAL026C, strain drs2, stronger effect = lower value): 0.984
normalized growth (locus YAL030W, strain snc1, stronger effect = lower value): 0.993
normalized growth (locus YBL061C, strain skt5, stronger effect = lower value): 0.97
normalized growth (locus YBR009C, strain hhf1, stronger effect = lower value): 0.981
normalized growth (locus YBR021W, strain FUR4, stronger effect = lower value): 0.964
normalized growth (locus YBR023C, strain chs3, stronger effect = lower value): 0.982
normalized growth (locus YBR171W, strain sec66, stronger effect = lower value): 0.966
normalized growth (locus YBR229C, strain ROT2, stronger effect = lower value): 0.994
normalized growth (locus YBR231C, strain swc5, stronger effect = lower value): 0.975
normalized growth (locus YBR279W, strain paf1, stronger effect = lower value): 0.988
normalized growth (locus YCL011C, strain gbp2, stronger effect = lower value): 0.993
normalized growth (locus YCL016C, strain dcc1, stronger effect = lower value): 0.991
normalized growth (locus YCL029C, strain bik1, stronger effect = lower value): 1
normalized growth (locus YCL061C, strain MRC1, stronger effect = lower value): 0.988
normalized growth (locus YCL069W, strain vba3, stronger effect = lower value): 0.982
normalized growth (locus YCR088W, strain abp1, stronger effect = lower value): 0.987
normalized growth (locus YDL005C, strain med2, stronger effect = lower value): 0.971
normalized growth (locus YDL035C, strain GPR1, stronger effect = lower value): 1.01
normalized growth (locus YDL040C, strain nat1, stronger effect = lower value): 0.972
normalized growth (locus YDL074C, strain BRE1, stronger effect = lower value): 0.994
normalized growth (locus YDL101C, strain DUN1, stronger effect = lower value): 1.01
normalized growth (locus YDL185W, strain tfp1, stronger effect = lower value): 0.999
normalized growth (locus YDL192W, strain arf1, stronger effect = lower value): 1.01
normalized growth (locus YDR001C, strain nth1, stronger effect = lower value): 0.986
normalized growth (locus YDR069C, strain doa4, stronger effect = lower value): 0.993
normalized growth (locus YDR101C, strain arx1, stronger effect = lower value): 1.01
normalized growth (locus YDR137W, strain rgp1, stronger effect = lower value): 1
normalized growth (locus YDR150W, strain NUM1, stronger effect = lower value): 1.01
normalized growth (locus YDR159W, strain sac3, stronger effect = lower value): 0.941
normalized growth (locus YDR162C, strain NBP2, stronger effect = lower value): 1.02
normalized growth (locus YDR195W, strain ref2): 0.978
normalized growth (locus YDR297W, strain sur2, stronger effect = lower value): 0.983
normalized growth (locus YDR318W, strain mcm21, stronger effect = lower value): 0.997
normalized growth (locus YDR334W, strain swr1, stronger effect = lower value): 0.972
normalized growth (locus YDR335W, strain msn5, stronger effect = lower value): 0.987
normalized growth (locus YDR388W, stronger effect = lower value): 1
normalized growth (locus YDR392W, strain spt3, stronger effect = lower value): 0.966
normalized growth (locus YDR502C, strain sam2, stronger effect = lower value): 0.992
normalized growth (locus YEL003W, strain gim4, stronger effect = lower value): 0.979
normalized growth (locus YEL037C, strain rad23, stronger effect = lower value): 0.974
normalized growth (locus YEL061C, strain CIN8 (second series), stronger effect = lower value): 0.983
normalized growth (locus YER015W, strain faa2, stronger effect = lower value): 0.992
normalized growth (locus YER016W, strain bim1, stronger effect = lower value): 0.987
normalized growth (locus YER110C, stronger effect = lower value): 1
normalized growth (locus YER111C, strain swi4, stronger effect = lower value): 0.976
normalized growth (locus YER155C, strain BEM2 (second series), stronger effect = lower value): 0.986
normalized growth (locus YER155C, strain BEM2, stronger effect = lower value): 0.996
normalized growth (locus YER167W, strain BCK2, stronger effect = lower value): 1.01
normalized growth (locus YFR010W, strain ubp6, stronger effect = lower value): 0.964
normalized growth (locus YGL078C, strain dbp3, stronger effect = lower value): 0.997
normalized growth (locus YGL086W, strain mad1, stronger effect = lower value): 1.03
normalized growth (locus YGL167C, strain pmr1, stronger effect = lower value): 0.971
normalized growth (locus YGL173C, strain kem1, stronger effect = lower value): 0.986
normalized growth (locus YGL227W, strain vid30, stronger effect = lower value): 0.988
normalized growth (locus YGL240W, strain doc1, stronger effect = lower value): 0.96
normalized growth (locus YGL248W, strain PDE1, stronger effect = lower value): 1.01
normalized growth (locus YGL253W, strain hxk2, stronger effect = lower value): 0.94
normalized growth (locus YGR135W, strain pre9, stronger effect = lower value): 0.975
normalized growth (locus YGR252W, strain gcn5, stronger effect = lower value): 0.928
normalized growth (locus YHR013C, strain ard1, stronger effect = lower value): 0.969
normalized growth (locus YHR027C, strain rpn1, stronger effect = lower value): 0.978
normalized growth (locus YHR030C, strain SLT2, stronger effect = lower value): 0.988
normalized growth (locus YHR079C, strain IRE1 (second series), stronger effect = lower value): 1
normalized growth (locus YHR079C, strain IRE1, stronger effect = lower value): 1
normalized growth (locus YHR094C, strain hxt1, stronger effect = lower value): 1
normalized growth (locus YHR129C, strain ARP1, stronger effect = lower value): 1.01
normalized growth (locus YHR142W, strain chs7, stronger effect = lower value): 0.965
normalized growth (locus YHR200W, strain rpn10, stronger effect = lower value): 1
normalized growth (locus YIL066C, strain RNR3, stronger effect = lower value): 1.01
normalized growth (locus YIL073C, strain SPO22, stronger effect = lower value): 1.04
normalized growth (locus YIL125W, strain kgd1, stronger effect = lower value): 0.996
normalized growth (locus YIR030C, strain dcg1, stronger effect = lower value): 0.998
normalized growth (locus YJL092W, strain hpr5, stronger effect = lower value): 0.981
normalized growth (locus YJL095W, strain BCK1 (second series), stronger effect = lower value): 0.99
normalized growth (locus YJL095W, strain BCK1, stronger effect = lower value): 1
normalized growth (locus YJL115W, strain asf1, stronger effect = lower value): 0.982
normalized growth (locus YJL129C, strain trk1, stronger effect = lower value): 0.965
normalized growth (locus YJL134W, strain LCB3, stronger effect = lower value): 1.01
normalized growth (locus YJL154C, strain vps35, stronger effect = lower value): 0.98
normalized growth (locus YJL164C, strain tpk1, stronger effect = lower value): 1.03
normalized growth (locus YJL166W, strain qcr8, stronger effect = lower value): 0.987
normalized growth (locus YJL168C, strain set2, stronger effect = lower value): 0.996
normalized growth (locus YJL187C, strain SWE1 (second series), stronger effect = lower value): 1
normalized growth (locus YJL187C, strain SWE1, stronger effect = lower value): 0.993
normalized growth (locus YJR066W, strain TOR1, stronger effect = lower value): 0.942
normalized growth (locus YKL009W, strain mrt4, stronger effect = lower value): 1.08
normalized growth (locus YKL068W, stronger effect = lower value): 1.01
normalized growth (locus YKL085W, strain MDH1 (second series), stronger effect = lower value): 1.13 [resistant] (active)
normalized growth (locus YKL085W, strain MDH1, stronger effect = lower value): 1.13 [resistant] (active)
normalized growth (locus YKL160W, strain elf1, stronger effect = lower value): 1
normalized growth (locus YKL190W, strain CNB1, stronger effect = lower value): 1.01
normalized growth (locus YKR001C, strain vps1, stronger effect = lower value): 0.989
normalized growth (locus YKR026C, strain gcn3, stronger effect = lower value): 0.977
normalized growth (locus YKR091W, strain srl3, stronger effect = lower value): 0.982
normalized growth (locus YLL001W, strain dnm1, stronger effect = lower value): 0.991
normalized growth (locus YLL026W, stronger effect = lower value): 0.988
normalized growth (locus YLL041C, strain sdh2, stronger effect = lower value): 0.981
normalized growth (locus YLR027C, strain aat2, stronger effect = lower value): 0.962
normalized growth (locus YLR039C, strain RIC1, stronger effect = lower value): 1.06
normalized growth (locus YLR058C, strain SHM2, stronger effect = lower value): 1.01
normalized growth (locus YLR102C, strain apc9, stronger effect = lower value): 1
normalized growth (locus YLR113W, strain HOG1, stronger effect = lower value): 0.999
normalized growth (locus YLR221C, strain rsa3, stronger effect = lower value): 0.964
normalized growth (locus YLR258W, strain gsy2, stronger effect = lower value): 0.99
normalized growth (locus YLR262C, strain YPT6 (second series), stronger effect = lower value): 0.994
normalized growth (locus YLR268W, strain sec22, stronger effect = lower value): 1.01
normalized growth (locus YLR320W, strain mms22, stronger effect = lower value): 0.966
normalized growth (locus YLR342W, strain FKS1, stronger effect = lower value): 0.985
normalized growth (locus YLR357W, strain rsc2, stronger effect = lower value): 0.953
normalized growth (locus YLR370C, strain arc18, stronger effect = lower value): 0.971
normalized growth (locus YLR371W, strain rom2, stronger effect = lower value): 0.997
normalized growth (locus YLR384C, strain iki3, stronger effect = lower value): 0.993
normalized growth (locus YLR418C, strain cdc73, stronger effect = lower value): 0.979
normalized growth (locus YML016C, strain PPZ1, stronger effect = lower value): 1.01
normalized growth (locus YML032C, strain rad52, stronger effect = lower value): 1.01
normalized growth (locus YML120C, strain ndi1, stronger effect = lower value): 0.992
normalized growth (locus YML124C, strain tub3, stronger effect = lower value): 1
normalized growth (locus YMR058W, strain fet3, stronger effect = lower value): 0.986
normalized growth (locus YMR078C, strain ctf18, stronger effect = lower value): 1.01
normalized growth (locus YMR125W, strain sto1, stronger effect = lower value): 0.999
normalized growth (locus YMR129W, stronger effect = lower value): 0.987
normalized growth (locus YMR205C, strain PFK2, stronger effect = lower value): 0.991
normalized growth (locus YMR223W, strain ubp8, stronger effect = lower value): 0.998
normalized growth (locus YMR231W, strain pep5, stronger effect = lower value): 0.95
normalized growth (locus YMR307W, strain GAS1, stronger effect = lower value): 0.941
normalized growth (locus YNL067W, strain RPL9B, stronger effect = lower value): 0.997
normalized growth (locus YNL071W, strain lat1, stronger effect = lower value): 0.99
normalized growth (locus YNL183C, strain NPR1, stronger effect = lower value): 0.963
normalized growth (locus YNL209W, strain ssb2, stronger effect = lower value): 0.998
normalized growth (locus YNL233W, strain BNI4, stronger effect = lower value): 1.03
normalized growth (locus YNL248C, strain rpa49, stronger effect = lower value): 0.973
normalized growth (locus YNL250W, strain rad50, stronger effect = lower value): 0.983
normalized growth (locus YNL271C, strain bni1, stronger effect = lower value): 1
normalized growth (locus YNL298W, strain CLA4, stronger effect = lower value): 1
normalized growth (locus YNL307C, strain MCK1, stronger effect = lower value): 0.993
normalized growth (locus YNL322C, strain KRE1 (second series), stronger effect = lower value): 0.978
normalized growth (locus YNL322C, strain KRE1, stronger effect = lower value): 1.01
normalized growth (locus YNR049C, strain mso1, stronger effect = lower value): 0.976
normalized growth (locus YNR052C, strain pop2, stronger effect = lower value): 0.996
normalized growth (locus YOL012C, strain htz1): 0.75
normalized growth (locus YOL147C, strain pex11, stronger effect = lower value): 1.01
normalized growth (locus YOR001W, strain rrp6, stronger effect = lower value): 0.97
normalized growth (locus YOR061W, strain CKA2, stronger effect = lower value): 1
normalized growth (locus YOR069W, strain VPS5, stronger effect = lower value): 1
normalized growth (locus YOR070C, strain gyp1, stronger effect = lower value): 0.975
normalized growth (locus YOR080W, strain dia2, stronger effect = lower value): 0.971
normalized growth (locus YOR083W, strain WHI5, stronger effect = lower value): 1.01
normalized growth (locus YOR106W, strain vam3, stronger effect = lower value): 0.994
normalized growth (locus YOR136W, strain idh2, stronger effect = lower value): 0.997
normalized growth (locus YOR144C, strain elg1, stronger effect = lower value): 1.02
normalized growth (locus YOR184W, strain ser1, stronger effect = lower value): 1.01
normalized growth (locus YOR231W, strain MKK1, stronger effect = lower value): 0.986
normalized growth (locus YOR265W, strain rbl2, stronger effect = lower value): 0.981
normalized growth (locus YOR270C, strain vph1, stronger effect = lower value): 0.922
normalized growth (locus YOR290C, strain snf2, stronger effect = lower value): 0.994
normalized growth (locus YOR316C, strain cot1, stronger effect = lower value): 1
normalized growth (locus YPL051W, strain arl3, stronger effect = lower value): 0.986
normalized growth (locus YPL078C, strain atp4, stronger effect = lower value): 0.994
normalized growth (locus YPL106C, strain sse1, stronger effect = lower value): 0.989
normalized growth (locus YPL240C, strain hsp82, stronger effect = lower value): 0.981
normalized growth (locus YPL256C, strain CLN2, stronger effect = lower value): 0.984
normalized growth (locus YPR119W, strain clb2, stronger effect = lower value): 0.996
normalized growth (locus YPR141C, strain kar3, stronger effect = lower value): 1.01
normalized growth (locus YPR163C, strain tif3, stronger effect = lower value): 0.999
normalized growth (locus YPR167C, strain met16, stronger effect = lower value): 0.998
normalized growth (strain wtn01, stronger effect = lower value): 1
